What all share (assay): log2 fold change, soluble protein after heating vs DMSO (PISA); higher = thermal stabilisation; K562 cells, 10 uM, 30 min; active = over 0.2 and 3.5 SD of the protein, either way, in both replicates (recomputed)
Compound in one experiment: C#Cc1cccc(Nc2ncnc3cc(OCCOC)c(OCCOC)cc23)c1 [erlotinib]
In outline: (§1)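 K562 cells (2×10^6 cells/mL) were treated with 10 μM compound for 30 min, and aliquots were heated for 3 min over 48°C-58°C. Pooled aliquots were extracted in PBS with 0.5% NP-40 at 4°C, and the supernatant after 21,000xg for 90 min was measured by TMTpro 16plex LC-MS/MS with channel sums equalised. Reported thermal stability, relative to control samples and from duplicates, is a log2 fold change.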

Compound in experiment [1]: C/C(=N\NC(=O)C1=CC(=CC=C1)S(=O)(=O)N2CCOCC2)/C3=C(C=CC(=C3)Cl)O
Put shortly: as §1

Compound in experiment [2]: C1=CC(=C(C=C1Cl)C2=NC3=NC=CN=C3C(=N2)NC4=CC=NC=C4)F
In outline:
as §1

Compound in experiment [3]: C1=CC(=CC=C1C2=NC3=C(N2)C=C(C=C3)C(=O)N)OC4=CC=C(C=C4)Cl
In outline: as §1

Compound in experiment [4]: C1=CC2=C(C=CC(=C2)/C=C\3/C(=O)NC(=NCC4=CC=CS4)S3)N=C1
In outline:
as §1

Compound in experiment [5]: C1=CC2=NC=CN=C2C=C1/C=C/3\C(=O)NC(=O)S3
In outline: as §1

Compound in experiment [6]: C1=CC=C(C=C1)C2=NC(=C(N2)C3=CC=NC=C3)C4=CC(=C(C=C4)Cl)O
In outline: as §1

Compound in experiment [7]: C1=CC=C2C(=C1)C3=NNC4=CC=CC(=C43)C2=O
Put shortly:
as §1

Compound in experiment [8]: C1CCN(C1)C(=O)NC2=CC=CC(=C2)NC3=NC=C(C(=N3)NCCC4=CN=CN4)Br
In outline:
as §1

Compound in experiment [9]: C1CN(CCC1(CC2=CC=C(C=C2)Cl)N)C3=NC=NC4=C3C=CN4
In outline: as §1

Compound in another experiment: C1COCCN1CCN2C3=CC=CC=C3N=C2NC(=O)C4=CC(=CC=C4)[N+](=O)[O-] [IRAK-1-4 Inhibitor I]
In outline:
as §1

Compound in the next experiment: C=CC(=O)N1CCC[C@@H](n2nc(-c3ccc(Oc4ccccc4)cc3)c3c(N)ncnc32)C1 [ibrutinib]
In outline: as §1

Compound in experiment [10]: CC(=O)c1cnc2ccc(-c3cc(Cl)c(O)c(Cl)c3)nc2c1N[C@H]1CC[C@H](CN(C)C)CC1
In outline:
as §1

Compound in another experiment: CC(C)(C)Cn1c(N)nc2ccc(-c3[nH]c(C(C)(C)C)nc3-c3ccc(F)cc3)nc21 [ralimetinib]
Put shortly:
as §1

Compound in experiment [11]: CC(C)(O)CC(=O)NCCn1ccc2ncnc(Nc3ccc(Oc4cccc(C(F)(F)F)c4)c(Cl)c3)c21
In outline:
as §1

Compound in experiment [12]: CC(C)C1=C2N=C(C=C(N2N=C1)NCC3=CC=CC=C3)NCCCCCCN
Put shortly:
as §1

Compound in experiment [13]: CC(C)C[C@@H](C=O)NC(=O)[C@H](CC(C)C)NC(=O)[C@H](CC(C)C)NC(=O)OCc1ccccc1
Put shortly:
as §1

Compound in a further experiment: CC(C)N(C[C@H]1O[C@@H](n2cnc3c(N)ncnc32)[C@H](O)[C@@H]1O)[C@H]1C[C@@H](CCc2nc3cc(C(C)(C)C)ccc3[nH]2)C1 [pinometostat]
In outline: as §1

Compound in experiment [14]: CC1=C(C(CC(=O)N1)C2=CC=C(C=C2)C(F)(F)F)C(=O)NC3=C(C=C4C(=C3)C=NN4)F
In outline: as §1

Compound in experiment [15]: CC1=C(C2=C(C=C1)C(=O)C3=CC=CC=C3N2CCCN)C
Put shortly: as §1

Among the data in the supplement of paper PMC10849652 are log2 fold change values, retold here.

About 7,900 targets were measured; listed, in parts, are those with a hit and a random draw of the rest. About 0.6% of all pairs of compound and target were hits. A number with no mark means an inactive call.

UniProt Q6P1A2, sequence (Q6P1A2 whole entry, looked up): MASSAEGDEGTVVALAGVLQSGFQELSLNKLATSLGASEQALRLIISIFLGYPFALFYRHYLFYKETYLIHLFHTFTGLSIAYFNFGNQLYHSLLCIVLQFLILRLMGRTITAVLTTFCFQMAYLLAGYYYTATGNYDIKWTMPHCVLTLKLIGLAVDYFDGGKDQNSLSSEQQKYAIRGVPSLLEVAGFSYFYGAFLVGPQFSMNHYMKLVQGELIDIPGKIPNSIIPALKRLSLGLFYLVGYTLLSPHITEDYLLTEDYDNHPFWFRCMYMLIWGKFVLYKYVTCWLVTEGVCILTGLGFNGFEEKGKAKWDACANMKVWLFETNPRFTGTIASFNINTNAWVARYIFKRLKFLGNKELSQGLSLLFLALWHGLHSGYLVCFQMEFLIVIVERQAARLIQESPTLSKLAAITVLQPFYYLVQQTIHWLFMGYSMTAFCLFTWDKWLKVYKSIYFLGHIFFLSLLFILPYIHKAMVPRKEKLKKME
UniProt P11717, sequence (P11717 whole entry, looked up): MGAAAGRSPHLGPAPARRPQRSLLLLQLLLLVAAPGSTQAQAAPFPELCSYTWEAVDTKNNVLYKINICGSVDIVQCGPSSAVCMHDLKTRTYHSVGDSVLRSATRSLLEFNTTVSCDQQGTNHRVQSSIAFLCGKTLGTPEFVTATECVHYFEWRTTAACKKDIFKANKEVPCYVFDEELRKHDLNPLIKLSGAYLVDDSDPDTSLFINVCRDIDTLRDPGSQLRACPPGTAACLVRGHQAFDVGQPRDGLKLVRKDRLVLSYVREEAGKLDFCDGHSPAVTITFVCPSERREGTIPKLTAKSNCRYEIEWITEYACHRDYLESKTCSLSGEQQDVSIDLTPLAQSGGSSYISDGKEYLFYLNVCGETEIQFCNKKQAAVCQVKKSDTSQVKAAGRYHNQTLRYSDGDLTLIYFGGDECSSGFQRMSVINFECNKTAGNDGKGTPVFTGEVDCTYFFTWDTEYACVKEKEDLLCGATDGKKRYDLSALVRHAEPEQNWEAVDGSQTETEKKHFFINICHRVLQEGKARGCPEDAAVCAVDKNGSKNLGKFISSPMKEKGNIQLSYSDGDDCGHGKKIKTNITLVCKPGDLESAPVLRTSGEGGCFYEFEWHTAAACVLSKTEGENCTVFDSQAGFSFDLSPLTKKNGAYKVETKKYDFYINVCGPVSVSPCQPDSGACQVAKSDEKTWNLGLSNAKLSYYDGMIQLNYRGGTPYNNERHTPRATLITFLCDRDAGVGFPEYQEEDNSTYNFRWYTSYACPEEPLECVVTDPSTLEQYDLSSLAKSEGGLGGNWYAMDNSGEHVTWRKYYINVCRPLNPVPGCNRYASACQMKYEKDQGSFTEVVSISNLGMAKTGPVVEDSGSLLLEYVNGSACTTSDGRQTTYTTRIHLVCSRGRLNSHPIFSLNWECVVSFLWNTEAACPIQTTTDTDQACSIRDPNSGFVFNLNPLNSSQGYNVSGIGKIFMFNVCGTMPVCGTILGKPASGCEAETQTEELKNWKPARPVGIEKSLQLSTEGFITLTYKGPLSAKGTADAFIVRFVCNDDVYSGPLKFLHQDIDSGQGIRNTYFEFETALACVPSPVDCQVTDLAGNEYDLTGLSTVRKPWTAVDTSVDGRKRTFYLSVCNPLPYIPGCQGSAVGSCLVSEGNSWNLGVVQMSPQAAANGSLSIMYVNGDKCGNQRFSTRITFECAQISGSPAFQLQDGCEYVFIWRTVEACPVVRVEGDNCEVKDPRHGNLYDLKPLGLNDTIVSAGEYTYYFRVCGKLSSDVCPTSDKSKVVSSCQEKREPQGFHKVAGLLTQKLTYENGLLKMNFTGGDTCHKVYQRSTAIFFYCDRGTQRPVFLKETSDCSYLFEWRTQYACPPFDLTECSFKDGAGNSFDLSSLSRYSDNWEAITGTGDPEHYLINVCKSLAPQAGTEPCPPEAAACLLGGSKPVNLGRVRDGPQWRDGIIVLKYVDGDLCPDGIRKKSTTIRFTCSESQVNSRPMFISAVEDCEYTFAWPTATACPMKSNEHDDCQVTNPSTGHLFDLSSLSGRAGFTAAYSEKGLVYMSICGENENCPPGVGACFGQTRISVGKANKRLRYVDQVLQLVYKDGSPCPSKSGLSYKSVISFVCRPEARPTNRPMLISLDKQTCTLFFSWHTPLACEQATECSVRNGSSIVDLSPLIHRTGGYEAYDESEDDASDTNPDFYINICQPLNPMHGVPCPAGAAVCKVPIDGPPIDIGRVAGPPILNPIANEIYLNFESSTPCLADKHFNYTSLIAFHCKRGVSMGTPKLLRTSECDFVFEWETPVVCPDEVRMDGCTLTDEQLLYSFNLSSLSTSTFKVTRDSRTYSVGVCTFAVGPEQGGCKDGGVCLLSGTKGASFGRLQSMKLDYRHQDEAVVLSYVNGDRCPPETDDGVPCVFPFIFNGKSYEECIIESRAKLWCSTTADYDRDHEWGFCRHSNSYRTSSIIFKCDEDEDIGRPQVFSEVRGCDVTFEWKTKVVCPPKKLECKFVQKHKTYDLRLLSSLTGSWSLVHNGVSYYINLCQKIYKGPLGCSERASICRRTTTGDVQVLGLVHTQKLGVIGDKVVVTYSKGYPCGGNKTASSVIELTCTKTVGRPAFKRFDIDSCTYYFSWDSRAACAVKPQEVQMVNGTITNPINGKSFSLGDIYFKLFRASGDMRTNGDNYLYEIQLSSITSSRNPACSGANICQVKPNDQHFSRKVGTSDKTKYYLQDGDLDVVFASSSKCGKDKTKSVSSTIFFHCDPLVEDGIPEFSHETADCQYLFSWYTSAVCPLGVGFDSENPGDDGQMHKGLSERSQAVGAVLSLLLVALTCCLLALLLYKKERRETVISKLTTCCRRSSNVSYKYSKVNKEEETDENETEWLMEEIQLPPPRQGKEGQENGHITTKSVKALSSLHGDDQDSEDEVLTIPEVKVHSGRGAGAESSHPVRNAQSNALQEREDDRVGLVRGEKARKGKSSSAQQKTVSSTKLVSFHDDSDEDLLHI
UniProt O14880, sequence (O14880 whole entry, looked up): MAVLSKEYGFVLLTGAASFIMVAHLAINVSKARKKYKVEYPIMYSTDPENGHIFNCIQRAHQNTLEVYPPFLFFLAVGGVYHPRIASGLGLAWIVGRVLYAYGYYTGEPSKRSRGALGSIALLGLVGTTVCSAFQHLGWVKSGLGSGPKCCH
UniProt P01130, sequence (P01130 whole entry, looked up): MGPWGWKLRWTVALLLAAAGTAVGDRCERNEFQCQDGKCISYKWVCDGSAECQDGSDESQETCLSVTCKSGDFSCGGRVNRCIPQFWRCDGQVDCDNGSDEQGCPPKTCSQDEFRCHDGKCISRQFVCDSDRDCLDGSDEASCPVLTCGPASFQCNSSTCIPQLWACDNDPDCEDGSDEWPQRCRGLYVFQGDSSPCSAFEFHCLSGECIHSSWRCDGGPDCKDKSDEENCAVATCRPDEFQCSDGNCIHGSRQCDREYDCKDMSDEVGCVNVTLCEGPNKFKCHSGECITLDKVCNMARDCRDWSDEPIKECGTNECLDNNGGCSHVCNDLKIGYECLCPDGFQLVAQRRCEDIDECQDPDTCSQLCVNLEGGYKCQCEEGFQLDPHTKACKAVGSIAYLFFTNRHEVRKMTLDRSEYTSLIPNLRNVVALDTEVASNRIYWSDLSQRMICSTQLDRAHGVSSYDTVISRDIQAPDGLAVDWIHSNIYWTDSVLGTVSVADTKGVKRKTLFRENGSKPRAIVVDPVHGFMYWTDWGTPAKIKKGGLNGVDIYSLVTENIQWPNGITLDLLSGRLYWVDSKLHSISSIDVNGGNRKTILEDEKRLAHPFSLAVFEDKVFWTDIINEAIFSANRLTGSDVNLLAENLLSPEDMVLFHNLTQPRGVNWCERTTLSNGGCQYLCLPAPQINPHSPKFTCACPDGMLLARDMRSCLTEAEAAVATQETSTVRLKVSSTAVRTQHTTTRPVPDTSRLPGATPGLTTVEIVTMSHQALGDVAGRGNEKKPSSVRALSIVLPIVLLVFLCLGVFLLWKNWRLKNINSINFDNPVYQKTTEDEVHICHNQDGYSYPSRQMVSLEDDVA

Regarding MGST3 (UniProt O14880), the log2 fold change in the experiment with erlotinib was -0.025; in experiment [1], -0.03; in [2], 0.013; in [3], 0.003; in experiment [4], 0.006; in experiment [5], 0.041. Further, the log2 fold change was -0.022 in experiment [6]; -0.023 in experiment [7]; 0.019 in experiment [8]; 0.016 in experiment [9]; 0.115 with IRAK-1-4 Inhibitor I; 0.042 with ibrutinib. Moreover, the log2 fold change was 0.036 in [10]; 0.062 with ralimetinib; 0.041 in experiment [11]; 0.073 in experiment [12]; 0.006 in experiment [13]; -0.025 in the experiment with pinometostat. The log2 fold change was 0.011 in experiment [14] and -0.014 in [15].

Regarding LPCAT3 (UniProt Q6P1A2), the log2 fold change in the experiment with erlotinib is -0.062; in experiment [1], 0.028; in [2], 0.032; in [3], 0.07; in [4], 0.152; in experiment [5] it was 0.071. Also, the log2 fold change was 0.211 in experiment [6]; 0.014 in experiment [7]; 0.059 in experiment [8]; 0.002 in [9]; 0.014 in the experiment with IRAK-1-4 Inhibitor I; -0.034 with ibrutinib. Also, the log2 fold change is 0.099 in experiment [10]; 0.009 in the experiment with ralimetinib; 0.148 in [11]; -0.65 (active) in experiment [12]; -0.004 in [13]; 0.083 with pinometostat. For the same target, the log2 fold change was -0.004 in experiment [14] and 0.03 in experiment [15].

For IGF2R (UniProt P11717), the log2 fold change is -0.052 in the experiment with erlotinib; 0 in experiment [1]; 0 in [2]; 0.025 in experiment [3]; -0.012 in experiment [4]; 0.003 in experiment [5]. For the same target, the log2 fold change in experiment [6] is 0.009; in [7], -0.021; in experiment [8] it was 0.002; in experiment [9], 0.012; with IRAK-1-4 Inhibitor I, -0.002; with ibrutinib, 0.013. For the same target, the log2 fold change is 0.016 in [10]; -0.038 with ralimetinib; -0.007 in experiment [11]; -0.218 (active) in experiment [12]; -0.009 in experiment [13]; 0.005 with pinometostat. Moreover, the log2 fold change in experiment [14] is 0.029; in experiment [15] it was -0.071.

With LDLR (UniProt P01130), the log2 fold change was -0.035 in the experiment with erlotinib; 0.003 in experiment [1]; -0.04 in experiment [2]; 0.03 in experiment [3]; -0.018 in experiment [4]; 0.025 in experiment [5]. Further, the log2 fold change was 0.011 in experiment [6]; -0.113 in [7]; 0.025 in [8]; 0.051 in experiment [9]; 0.03 with IRAK-1-4 Inhibitor I; -0.015 with ibrutinib. Further, the log2 fold change in [10] is -0.106; with ralimetinib, -0.025; in experiment [11], 0.072; in [12], -0.009; in experiment [13], 0.171; in the experiment with pinometostat it was -0.011. Moreover, the log2 fold change in experiment [14] was 0.019; in experiment [15], -0.058.
